LAP4-GFP MLPCN = alters LAP4-GFP fluorescence in TOR pathway yeast screen; S. cerevisiae LAP4-GFP multiplex, flow cytometry GFP, 3 h; median GFP as percent of DMSO wells; GFP response vs DMSO, % at 10 µM; AID 2023; 0.34% of 320,000 active;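 active = GFP response vs DMSO above a set limit, about the screen mean plus 3 SD, cut at about 150% in these data; inconclusive = under 70 cell events counted for the yeast strain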
CIT2 TOR yeast = yeast TOR pathway CIT2-GFP modulation; S. cerevisiae CIT2-GFP strain, flow cytometry, 3 h; 100 means same as DMSO wells; GFP response vs DMSO, % at 10 µM; 0.065% of 320,000 active; AID 2029;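 active = GFP response relative to DMSO above a set limit, near the screen mean plus 3 SD, cut at about 150% in these data; inconclusive = Fewer than 70 cells measured for a yeast strain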;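 note: ratio of well median GFP fluorescence to mean of DMSO wells on the plate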
MEP2 TOR yeast = alters MEP2-GFP fluorescence in TOR pathway yeast screen; 0.51% of 330,000 active; GFP response vs DMSO, % at 10 µM; S. cerevisiae MEP2-GFP strain, flow cytometry GFP, 3 h; 100% = DMSO control level;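 active = GFP response versus DMSO above a set limit, roughly screen mean plus 3 SD, cut at about 180% in these data; inconclusive = fewer than 70 cells counted for a yeast strain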;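 note: median GFP fluorescence of the barcode-gated MEP2-GFP cells per well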
AGP1-GFP MLPCN = alters AGP1-GFP fluorescence in TOR pathway yeast screen. S. cerevisiae AGP1-GFP multiplex flow cytometry, 3 h; GFP as percent of DMSO wells. GFP response vs DMSO, % at 10 µM. 0.02% of 320,000 active. AID 2066;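 active = GFP response relative to DMSO above a set limit, near screen average plus 3 SD, cut at about 150% in these data; inconclusive = fewer than 70 cells counted for the yeast strain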;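 note: median GFP channel fluorescence of the gated AGP1 strain per well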
RPL19A TOR yeast = alters RPL19A-GFP fluorescence in TOR pathway yeast screen. AID 2025. 0.3% of 330,000 active. S. cerevisiae RPL19A-GFP strain, flow cytometry, 3 h; stronger effect = lower value. percent response vs DMSO, % at 10 µM;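 active = percent response vs DMSO below 50%; inconclusive = fewer than 70 events counted for the yeast strain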;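 note: median channel GFP fluorescence of the barcoded RPL19A-GFP strain; ratio of sample median GFP to plate DMSO average so 100% = DMSO; lower means less RPL19A-GFP as with rapamycin TOR inhibition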
Pemphigus Ab inh = inhibitors of pemphigus antibody binding to human desmoglein-3; P32926; DSG3-coupled beads, scFv-anti-DSG3-GFP binding, flow cytometry; stronger effect = lower value; binding (percent of control), % at 10 µM; 0.48% of 310,000 active; AID 588358;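 active = binding more than 3 SD below its plate's average and above zero; inconclusive = below that plate limit but binding exactly zero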;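 note: hits lower antibody fragment binding to DSG3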
Target sequence (P32926 whole entry, looked up, the tested form may be a part): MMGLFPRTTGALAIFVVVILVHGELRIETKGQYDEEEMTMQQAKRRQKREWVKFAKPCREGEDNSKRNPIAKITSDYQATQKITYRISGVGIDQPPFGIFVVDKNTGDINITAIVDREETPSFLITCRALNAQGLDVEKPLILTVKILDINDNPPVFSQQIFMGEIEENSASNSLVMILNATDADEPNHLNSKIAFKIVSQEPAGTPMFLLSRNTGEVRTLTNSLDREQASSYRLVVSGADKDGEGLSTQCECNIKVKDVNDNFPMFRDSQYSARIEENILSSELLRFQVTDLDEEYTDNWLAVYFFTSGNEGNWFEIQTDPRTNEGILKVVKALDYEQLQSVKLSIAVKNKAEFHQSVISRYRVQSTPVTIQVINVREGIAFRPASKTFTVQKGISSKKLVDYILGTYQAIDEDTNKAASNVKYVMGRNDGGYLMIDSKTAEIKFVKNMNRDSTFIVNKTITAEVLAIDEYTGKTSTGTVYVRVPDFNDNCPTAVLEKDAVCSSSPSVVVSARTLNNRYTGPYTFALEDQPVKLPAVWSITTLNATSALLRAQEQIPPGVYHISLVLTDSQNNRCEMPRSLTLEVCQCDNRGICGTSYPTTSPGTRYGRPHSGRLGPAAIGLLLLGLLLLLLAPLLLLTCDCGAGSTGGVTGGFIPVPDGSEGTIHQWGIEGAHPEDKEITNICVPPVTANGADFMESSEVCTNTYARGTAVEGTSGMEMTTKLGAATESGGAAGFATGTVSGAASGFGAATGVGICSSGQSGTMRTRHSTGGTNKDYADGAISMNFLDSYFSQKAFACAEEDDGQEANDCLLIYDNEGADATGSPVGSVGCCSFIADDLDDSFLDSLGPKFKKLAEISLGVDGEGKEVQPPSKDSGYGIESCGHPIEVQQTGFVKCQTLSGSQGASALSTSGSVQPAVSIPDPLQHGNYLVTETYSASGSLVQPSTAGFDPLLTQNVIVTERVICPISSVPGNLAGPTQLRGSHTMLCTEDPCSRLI
Starred values were filed as active, the others as inactive; ? = inconclusive; nt = no result shown; [ ] = remark or other dose. A selection: hits, their analogues and other compounds. The true share with any hit is near 1.2%.

SMILES	LAP4-GFP MLPCN	CIT2 TOR yeast	MEP2 TOR yeast	AGP1-GFP MLPCN	RPL19A TOR yeast	Pemphigus Ab inh
CCOC(=O)c1[nH]c2cc3c(cc2c1CCCN1C(=O)c2ccccc2C1=O)OCCO3	105.5	99.2	96.5	102.4	96.5	-28.9*
O=C(Nc1nc2c(s1)CN(Cc1ccccc1)CC2)c1cccc(S(=O)(=O)N2CCc3ccccc32)c1	?	?	?	?	19.6*[may fluoresce violet]	98.6
O=C(NCc1ccccn1)c1cc(-c2ccc(Cl)cc2)oc1C(F)(F)F	155.2*	79.0	90.1	79.2	77.4	112.4
Cc1noc(NC(=O)c2ccc(Cl)cc2)c1Cl	125.3	?	91.8	?	40.6*[may fluoresce violet]	104.1
Cc1cc2cc(CNC(=O)Nc3ccccc3)ccc2[nH]1	89.2	99.8	99.2	98.7	98.5	76.2*
C=CCn1c(O)c(N=NC(=S)Nc2ccccc2F)c2ccccc21	?	91.6	?	?	?	3.1*
CCOC(=O)C1=C(N)n2c(s/c(=C\c3cccs3)c2=O)=C(C(=O)OCC)C1c1cccs1 (configuration not stated)	96.5	95.2	101.3	104.7	101.6	nt
COC(=O)c1cccc(-c2noc(-c3ccccc3F)n2)c1	104.7	88.3	84.8	93.9	92.7	103.2
CC1CCCC(NC(=O)COC(=O)CCC2CCCC2)C1C (configuration not stated)	99.0	109.2	104.5	112.3	102.3	45.1*
CCc1cc(=O)oc2c(C)c(OCC(=O)N3CCCc4ccccc43)ccc12	94.5	?	248.1*[may fluoresce violet]	?	38.5*[may fluoresce violet]	99.7
CN1CCN(CC(=O)N2CCn3c4c(c5cc(C6CCCCC6)ccc53)CCCC42)CC1 (configuration not stated)	168.7*	88.9	104.4	98.7	91.1	108.7
CCOc1ccc(N2CC(C(=O)Nc3ccc(S(=O)(=O)N4CCOCC4)cc3)CC2=O)cc1 (configuration not stated)	95.9	?	185.8*[may fluoresce violet]	25.7	64.4	106.1
CCOc1ccc(N/C(SC)=C(/C#N)C(N)=O)cc1	106.2	103.1	105.1	108.3	105.8	99.7
CN1CCN(C(=O)/C(=C\c2cccs2)NC(=O)c2ccccc2)CC1	96.3	105.5	99.6	100.6	102.9	nt
COc1ccc(C2Nc3ccc4ccccc4c3-c3c2c(=O)oc2ccccc32)cc1 (configuration not stated)	87.4	90.8	113.9	85.9	78.6	119.2
N/C(=N\OC(=O)CCC1CCCC1)c1ccncc1	114.2	96.3	99.7	103.4	96.6	104.4
COc1ccccc1N1CCN(C(=O)CSc2ccccc2)CC1	111.0	105.5	107.2	97.4	101.5	96.9
COc1ccc(CNC(=O)[C@@H]2CCCN2C(=O)[C@@H]2Cc3ccccc3CN2C(=O)OC(C)(C)C)cc1	?	116.3	?	?	?	105.9
CCCn1c(C)nnc1SCC(=O)NC1CCCCC1	98.0	98.2	110.8	100.4	96.9	110.2
CCOc1ccc(NC(=O)C2C(c3ccccc3)C2(Cl)Cl)cc1 (configuration not stated)	100.2	103.8	110.6	98.7	101.0	111.8
O=C(CCNS(=O)(=O)c1ccc(Cl)cc1)N1CCN(c2ncccn2)CC1	nt	nt	nt	nt	nt	98.9
O=C(COC(=O)/C=C/c1cccc(F)c1)NC1CCCC1	103.4	85.3	94.1	92.3	92.8	107.5
CC12CN(Cc3ccccc3)CC(C)(CN(Cc3ccccc3)C1)C2=O	86.0	94.4	96.2	90.8	96.9	107.0
Cc1cnc(NS(=O)(=O)c2ccccc2)c(C)n1	97.2	106.6	98.4	102.6	107.2	66.3*
O=C(NNS(=O)(=O)c1ccccc1)C1CCCCC1	80.1	?	240.8*[may fluoresce violet]	?	46.2*[may fluoresce violet]	104.6
SMILES	LAP4-GFP MLPCN	CIT2 TOR yeast	MEP2 TOR yeast	AGP1-GFP MLPCN	RPL19A TOR yeast	Pemphigus Ab inh
O=c1oc(-c2cccs2)nc2c1cnn2-c1ccccc1	107.4	100.3	100.7	95.8	94.7	86.0*
N#Cc1c(NCCCO)nc(-c2ccco2)c2c1CCCC2	102.9	?	243.5*[may fluoresce violet]	17.2	92.8	108.1
Cc1ccc(-n2nc(C)cc2NC(=O)c2ccc(C)s2)cc1	104.4	87.3	105.3	102.1	102.5	103.5
O=C(O)CSc1cccc[n+]1[O-]	93.4	95.2	99.2	99.0	96.1	100.2
CNc1nc(Nc2ccc(Br)cc2)nc(N)c1[N+](=O)[O-]	99.1	105.7	106.4	100.8	106.9	51.0*
C=CCOc1ccc(/C(O)=C2/C(=O)C(=O)N(CCCN3CCOCC3)C2c2ccccc2)cc1 (configuration not stated)	88.5	?	315.5*[may fluoresce violet]	?	29.2*[may fluoresce violet]	94.2
Cc1ccc(S(=O)(=O)NCC(C)n2cncn2)cc1C (configuration not stated)	107.3	104.9	111.0	104.6	105.5	98.4
COc1ccc(CN2C(=O)c3cccnc3C2=O)cc1S(=O)(=O)N1CCOc2ccccc21	110.0	?	333.6*[may fluoresce violet]	?	45.1*[may fluoresce violet]	94.1
Cc1c(C(=O)NCc2ccc3c(c2)OCO3)sc2nc(-c3ccc(F)cc3)cn12	101.6	111.0	98.6	106.7	99.3	91.4
C/C(=N\NC(=O)CSCc1cccc(Br)c1)c1ccc([N+](=O)[O-])cc1	101.7	98.4	100.8	104.2	101.0	nt
COc1ccc(CSCC(=O)N/N=C/c2ccccc2O)cc1	112.5	100.6	101.1	105.0	103.5	53.2*
O=C(COc1ccc(S(=O)(=O)N2CCOCC2)cc1)Nc1cccc([N+](=O)[O-])c1	94.1	103.6	95.0	102.5	102.0	110.5
O=[N+]([O-])c1cccc(-c2ccc(/C=N/Nc3nc(N4CCCCC4)nc(N4CCCCC4)n3)o2)c1	151.9*	101.8	115.2	103.3	89.4	103.3
Nc1nonc1-n1nnc(C(=O)N/N=C/c2cccc(Cl)c2)c1CSc1ccccc1	109.0	99.5	100.5	108.6	98.1	105.2
O=C(NCCCSc1ccccc1)c1cc(Cl)ccc1O	162.1*	108.3	113.5	81.8	110.1	111.5
COc1ccc(Cl)cc1C(=O)C1CCCN(Cc2cnc(N3CCOCC3)s2)C1 (configuration not stated)	108.8	98.3	99.3	102.3	96.4	27.9*
CCOc1ccccc1C1NC(=O)c2ccccc2N1 (configuration not stated)	nt	nt	nt	nt	nt	82.3
CCOc1cc(C2Nc3ccccc3NC3=C2C(=O)CC(C)(C)C3)ccc1OC(C)=O (configuration not stated)	90.2	106.3	103.7	102.2	92.5	116.7
O=[N+]([O-])c1ccc(O)c(/C=N/n2cnc3ccccc32)c1	95.2	?	183.8*[may fluoresce violet]	?	50.9	117.1

Bioassay records deposited in PubChem by NMMLSC.
